For some assays here: Entries with a potency or affinity are not part of this list.
Key:
Design in all cases: scale not given: direction of the effect not stated beside the values
[1] = biological target: Protein translocase subunit SecA (Escherichia coli (strain K12)) (UniProt P10408); test: Assay to Identify E. coli SecA ATPase Inhibitors; assay type: functional; settings: 30 µM
[2] = biological target: T1, Ubiquitin-activating enzyme e1, putative (Leishmania donovani (strain BPK282A1)) (UniProt E9BSI1); test: Leishmania donovani Ubiquitin Activating Enzyme (LdE1); assay type: functional; settings: 30 µM
T1 sequence (whole entry): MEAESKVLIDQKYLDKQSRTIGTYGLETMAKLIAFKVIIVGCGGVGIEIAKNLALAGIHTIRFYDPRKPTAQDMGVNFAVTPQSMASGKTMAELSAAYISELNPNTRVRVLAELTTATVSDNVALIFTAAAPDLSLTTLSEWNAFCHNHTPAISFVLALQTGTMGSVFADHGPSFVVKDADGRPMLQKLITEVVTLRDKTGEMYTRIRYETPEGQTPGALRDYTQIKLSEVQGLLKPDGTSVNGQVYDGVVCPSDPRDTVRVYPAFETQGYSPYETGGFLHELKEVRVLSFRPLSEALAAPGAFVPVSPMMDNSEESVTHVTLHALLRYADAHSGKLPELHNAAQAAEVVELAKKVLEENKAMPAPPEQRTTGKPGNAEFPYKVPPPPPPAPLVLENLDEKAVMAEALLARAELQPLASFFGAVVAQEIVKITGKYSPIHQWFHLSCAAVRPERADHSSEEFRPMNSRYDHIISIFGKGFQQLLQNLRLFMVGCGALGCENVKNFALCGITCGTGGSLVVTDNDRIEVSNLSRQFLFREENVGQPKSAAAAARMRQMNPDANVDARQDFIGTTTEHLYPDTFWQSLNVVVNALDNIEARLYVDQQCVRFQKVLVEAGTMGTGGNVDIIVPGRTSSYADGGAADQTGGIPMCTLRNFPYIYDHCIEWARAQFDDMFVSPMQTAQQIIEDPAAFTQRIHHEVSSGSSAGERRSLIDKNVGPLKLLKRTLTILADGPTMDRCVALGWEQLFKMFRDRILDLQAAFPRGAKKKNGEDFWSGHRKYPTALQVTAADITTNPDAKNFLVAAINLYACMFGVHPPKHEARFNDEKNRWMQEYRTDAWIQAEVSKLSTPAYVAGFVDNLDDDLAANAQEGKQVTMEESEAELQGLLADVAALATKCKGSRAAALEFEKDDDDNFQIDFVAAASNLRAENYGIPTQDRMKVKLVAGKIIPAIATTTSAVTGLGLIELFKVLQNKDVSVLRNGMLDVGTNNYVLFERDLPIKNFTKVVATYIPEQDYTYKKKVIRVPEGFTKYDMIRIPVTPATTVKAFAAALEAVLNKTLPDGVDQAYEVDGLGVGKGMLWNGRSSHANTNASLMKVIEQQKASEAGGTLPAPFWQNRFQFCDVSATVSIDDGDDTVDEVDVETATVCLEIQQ

[3] = biological target: Sialic acid-binding Ig-like lectin 9 (Homo sapiens) (UniProt Q9Y336); test: Hs-Siglec9 ALPHAscreen SOP 20170721; settings: 10 µM
[4] = tested on: Trypanosoma cruzi; test: Trypanosoma cruzi phosphomannomutase and mannose-1-phosphate guanylyltransferase assay; assay type: functional; settings: 10 µM
[5] = biological target: T2, Arginase-2, mitochondrial (Homo sapiens) (UniProt P78540); test: in vitro enzyme assay to detect the production of urea directly proportional to the activity of Arginase II; assay type: functional; settings: 33.3 µM; note: in the data most compounds retested in dose-response had high values
T2 sequence (whole entry): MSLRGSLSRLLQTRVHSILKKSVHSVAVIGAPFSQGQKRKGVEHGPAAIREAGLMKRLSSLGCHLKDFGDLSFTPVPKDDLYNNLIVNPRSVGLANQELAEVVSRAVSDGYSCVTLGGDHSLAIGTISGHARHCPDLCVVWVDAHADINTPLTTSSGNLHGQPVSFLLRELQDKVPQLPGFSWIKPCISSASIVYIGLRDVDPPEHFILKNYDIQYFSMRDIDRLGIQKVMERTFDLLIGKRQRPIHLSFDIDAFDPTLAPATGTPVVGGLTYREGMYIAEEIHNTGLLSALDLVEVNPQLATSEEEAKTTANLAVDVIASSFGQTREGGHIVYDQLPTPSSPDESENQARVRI

[6] = biological target: T3, Proteasome subunit beta (Trypanosoma cruzi) (UniProt O96673); test: Trypanosoma cruzi proteasome chymotrypsin-like activity (TcProtChymo) assay.; note: in the data most compounds retested in dose-response had high values; assay type: functional; settings: 9.37 µM
T3 sequence (whole entry): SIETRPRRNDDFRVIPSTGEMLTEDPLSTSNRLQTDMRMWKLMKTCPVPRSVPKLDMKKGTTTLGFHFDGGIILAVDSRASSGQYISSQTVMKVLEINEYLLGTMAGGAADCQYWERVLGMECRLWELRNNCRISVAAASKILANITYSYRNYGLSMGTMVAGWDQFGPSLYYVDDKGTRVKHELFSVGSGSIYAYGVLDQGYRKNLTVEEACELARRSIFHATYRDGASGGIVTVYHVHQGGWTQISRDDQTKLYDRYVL

[7] = species on record: Homo sapiens; test: To identify inhibition of the IFN signalling (Jak-Stat) pathway via expression of an eGFP reporter gene under the control of an IFN-stimulated response element (ISRE) containing MxA promoter.; assay type: functional; settings: 30 µM
[8] = biological target: T4, Tyrosyl-tRNA synthetase, putative (Trypanosoma cruzi (strain CL Brener)) (UniProt Q4DSP6); test: Trypanosoma cruzi tyrosyl tRNA synthetase (TcYRS) _High Tyrosine SOP; assay type: functional; settings: 30 µM; note: in the data most compounds retested in dose-response had high values
T4 sequence (whole entry): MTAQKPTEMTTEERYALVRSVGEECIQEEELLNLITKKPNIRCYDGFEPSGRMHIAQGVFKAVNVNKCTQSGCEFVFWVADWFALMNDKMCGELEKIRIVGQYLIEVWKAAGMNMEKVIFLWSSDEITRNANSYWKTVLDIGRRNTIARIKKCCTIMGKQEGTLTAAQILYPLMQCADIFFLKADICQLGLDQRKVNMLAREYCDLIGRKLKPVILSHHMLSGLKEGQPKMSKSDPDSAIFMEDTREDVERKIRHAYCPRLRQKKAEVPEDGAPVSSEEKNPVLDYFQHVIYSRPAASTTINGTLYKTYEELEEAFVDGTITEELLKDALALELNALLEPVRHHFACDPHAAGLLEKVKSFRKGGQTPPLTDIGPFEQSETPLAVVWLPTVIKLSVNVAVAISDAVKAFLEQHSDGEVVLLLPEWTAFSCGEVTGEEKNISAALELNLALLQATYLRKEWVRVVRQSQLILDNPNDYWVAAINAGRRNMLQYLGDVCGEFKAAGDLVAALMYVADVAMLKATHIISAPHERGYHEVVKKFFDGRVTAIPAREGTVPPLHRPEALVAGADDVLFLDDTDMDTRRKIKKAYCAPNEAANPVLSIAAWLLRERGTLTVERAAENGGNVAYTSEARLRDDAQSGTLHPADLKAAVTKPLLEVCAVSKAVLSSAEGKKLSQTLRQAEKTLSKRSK

[9] = biological target: T4, Tyrosyl-tRNA synthetase, putative (Trypanosoma cruzi (strain CL Brener)); test: Trypanosoma cruzi tyrosyl tRNA synthetase (TcYRS) SOP; assay type: functional; settings: 30 µM
[10] = biological target: Chromo domain-containing protein 1 (Saccharomyces cerevisiae (strain ATCC 204508 / S288c) (Baker's yeast)) (UniProt P32657); test: ScCHD-1 Enzyme Inhibition Assay; assay type: functional; settings: 30 µM; note: in the data most compounds retested in dose-response had high values
Chain of Chromo domain-containing protein 1 (Saccharomyces cerevisiae (strain ATCC 204508 / S288c) (Baker's yeast)) (P32657 whole entry, the tested form may be a part): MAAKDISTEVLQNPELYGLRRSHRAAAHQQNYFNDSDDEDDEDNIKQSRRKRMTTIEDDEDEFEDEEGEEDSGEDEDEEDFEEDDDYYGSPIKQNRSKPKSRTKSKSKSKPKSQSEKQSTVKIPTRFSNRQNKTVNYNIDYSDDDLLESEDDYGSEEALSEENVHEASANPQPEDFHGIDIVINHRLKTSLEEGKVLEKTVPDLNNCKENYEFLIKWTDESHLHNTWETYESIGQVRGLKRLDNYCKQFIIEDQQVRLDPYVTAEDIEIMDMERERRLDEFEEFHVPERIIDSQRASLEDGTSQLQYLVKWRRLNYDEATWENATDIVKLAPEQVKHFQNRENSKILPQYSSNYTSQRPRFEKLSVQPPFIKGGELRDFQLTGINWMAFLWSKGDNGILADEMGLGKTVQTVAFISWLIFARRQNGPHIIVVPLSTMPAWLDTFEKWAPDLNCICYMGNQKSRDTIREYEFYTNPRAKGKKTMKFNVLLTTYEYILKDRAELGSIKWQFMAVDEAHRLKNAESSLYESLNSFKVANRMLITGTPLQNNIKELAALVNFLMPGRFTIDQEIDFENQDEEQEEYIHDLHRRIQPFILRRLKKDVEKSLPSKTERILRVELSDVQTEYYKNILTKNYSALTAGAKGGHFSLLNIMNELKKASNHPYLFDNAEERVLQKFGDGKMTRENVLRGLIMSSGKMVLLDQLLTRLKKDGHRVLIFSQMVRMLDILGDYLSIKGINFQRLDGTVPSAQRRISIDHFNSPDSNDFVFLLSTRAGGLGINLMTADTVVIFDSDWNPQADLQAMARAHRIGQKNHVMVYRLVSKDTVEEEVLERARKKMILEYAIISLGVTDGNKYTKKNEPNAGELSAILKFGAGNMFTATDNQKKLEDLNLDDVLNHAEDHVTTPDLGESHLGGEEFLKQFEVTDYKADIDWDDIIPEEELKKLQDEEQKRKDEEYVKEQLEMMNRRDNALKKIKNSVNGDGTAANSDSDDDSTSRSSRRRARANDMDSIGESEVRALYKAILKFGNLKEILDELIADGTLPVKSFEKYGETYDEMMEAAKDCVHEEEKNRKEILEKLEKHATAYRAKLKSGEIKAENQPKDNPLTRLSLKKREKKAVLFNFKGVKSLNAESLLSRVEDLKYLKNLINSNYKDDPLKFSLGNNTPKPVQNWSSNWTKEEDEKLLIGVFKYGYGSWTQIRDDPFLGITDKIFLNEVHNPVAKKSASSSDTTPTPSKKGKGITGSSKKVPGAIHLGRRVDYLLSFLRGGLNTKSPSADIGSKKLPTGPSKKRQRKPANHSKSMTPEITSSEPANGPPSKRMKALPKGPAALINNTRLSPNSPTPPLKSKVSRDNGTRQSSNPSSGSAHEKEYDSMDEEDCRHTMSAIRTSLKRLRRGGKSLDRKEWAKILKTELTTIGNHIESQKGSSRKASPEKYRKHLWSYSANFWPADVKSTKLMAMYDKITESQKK

Chain of Sialic acid-binding Ig-like lectin 9 (Homo sapiens) (Q9Y336 whole entry): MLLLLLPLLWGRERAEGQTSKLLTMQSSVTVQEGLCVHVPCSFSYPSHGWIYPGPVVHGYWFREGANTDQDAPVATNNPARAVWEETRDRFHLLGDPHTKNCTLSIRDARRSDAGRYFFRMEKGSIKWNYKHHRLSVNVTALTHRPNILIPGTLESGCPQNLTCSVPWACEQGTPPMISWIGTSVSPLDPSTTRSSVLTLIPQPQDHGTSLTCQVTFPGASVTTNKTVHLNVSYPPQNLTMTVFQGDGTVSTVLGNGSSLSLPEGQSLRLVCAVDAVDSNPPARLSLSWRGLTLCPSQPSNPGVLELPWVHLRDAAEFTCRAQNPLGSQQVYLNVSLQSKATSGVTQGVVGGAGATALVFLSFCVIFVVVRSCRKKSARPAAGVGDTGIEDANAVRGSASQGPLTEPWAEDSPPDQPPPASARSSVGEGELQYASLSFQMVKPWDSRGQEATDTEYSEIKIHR
Chain of Protein translocase subunit SecA (Escherichia coli (strain K12)) (P10408 whole entry): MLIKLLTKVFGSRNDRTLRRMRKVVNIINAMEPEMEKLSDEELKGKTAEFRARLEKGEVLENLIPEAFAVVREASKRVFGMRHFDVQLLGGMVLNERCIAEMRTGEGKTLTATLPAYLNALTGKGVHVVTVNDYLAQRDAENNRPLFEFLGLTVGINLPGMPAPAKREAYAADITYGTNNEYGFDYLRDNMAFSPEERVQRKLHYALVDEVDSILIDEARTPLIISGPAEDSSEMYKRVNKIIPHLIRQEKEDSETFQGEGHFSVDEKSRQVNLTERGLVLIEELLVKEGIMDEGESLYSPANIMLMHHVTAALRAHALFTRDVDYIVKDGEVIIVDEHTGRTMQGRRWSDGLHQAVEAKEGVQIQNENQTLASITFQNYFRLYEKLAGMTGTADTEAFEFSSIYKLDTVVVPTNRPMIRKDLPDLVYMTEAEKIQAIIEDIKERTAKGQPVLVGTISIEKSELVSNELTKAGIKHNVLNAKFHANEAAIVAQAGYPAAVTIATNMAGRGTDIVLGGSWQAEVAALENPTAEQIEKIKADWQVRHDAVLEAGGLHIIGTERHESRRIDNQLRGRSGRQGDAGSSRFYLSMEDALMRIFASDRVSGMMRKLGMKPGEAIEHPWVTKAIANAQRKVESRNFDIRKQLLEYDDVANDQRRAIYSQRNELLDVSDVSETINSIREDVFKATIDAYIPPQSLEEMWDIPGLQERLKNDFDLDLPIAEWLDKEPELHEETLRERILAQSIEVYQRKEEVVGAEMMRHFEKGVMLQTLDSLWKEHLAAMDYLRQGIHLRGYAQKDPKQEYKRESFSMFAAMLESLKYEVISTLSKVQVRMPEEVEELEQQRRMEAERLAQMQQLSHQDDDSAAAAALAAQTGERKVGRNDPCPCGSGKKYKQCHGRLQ

Compound | Percent Effect [1] | Percent Effect [2] | Percent Effect [3] | Percent Effect [4] | Percent Effect [5] | Percent Effect [6] | Percent Effect [7] | Percent Effect [8] | Percent Effect [9] | Percent Effect [10]
Cc1nc(-c2nnc[nH]2)sc1C(=O)N(Cc1cccnc1)C1CC1 | -4.44% | 12.8% | -5.72% | 6.67% | -0.41% | 7.42% | 9.73% | 2.39% | 18.1% | -6.07%
O=C(O)c1cc(-c2cccnc2)cc(S(=O)(=O)N2CCCCCC2)c1 | -7.1% | 5.41% | 3.44% | -3.4% | 0.35% | 12.7% | 8.29% | 5.85% | -2.44% | -1.87%
CC(=O)N1CCc2c(nc(-c3ccccn3)nc2N(C)CC(O)CO)C1 (stereo not given) | -7.71% | 8.11% | 3.94% | 2.62% | 5.25% | 3.94% | -12.5% | 14.4% | 21.9% | -1.31%
CC(C)N1CCCC2(CCN(C(=O)CCCn3ccnc3)C2)C1=O (stereo not given) | -6.84% | 2.7% | 0.678% | -2.62% | -1.75% | 13.4% | -5.32% | 4.79% | 12.2% | -0.546%
COCCc1noc(CN2CCCCC2Cn2cc(C)cn2)n1 (stereo not given) | -0.511% | -2.56% | -0.235% | 3.85% | -1.23% | 3.84% | 12.7% | -3.35% | 6.02% | -1.31%
COc1cccc(CN2CCC3(CCN(C(=O)[C@H]4CCCO4)CC3)C2)c1 | -2.54% | 22.1% | -5.6% | 0.188% | 0% | 12.6% | -14.8% | 10.6% | -2.5% | -10.4%
Cc1cc(C(=O)NCCn2nc3ccccn3c2=O)[nH]n1 | 0.567% | 12.8% | -9.12% | -3.1% | 0% | 16.8% | 8.57% | 1.44% | 18.1% | -7.79%
NC(=O)CN1CCC(C(=O)N2CCCC(OCc3cccnc3)C2)CC1 (stereo not given) | -5.86% | 2.7% | 1.65% | -2.23% | -0.35% | 6.16% | 9.22% | 4.79% | 14.6% | 1.71%
CC(C)c1ncncc1C(=O)NCCN1CCCS1(=O)=O | -3.82% | 5.13% | -1.57% | 7.98% | 3.69% | 3.5% | 1.77% | 1.44% | 10.8% | 1.18%
Cc1c(O)oc(-c2ccc(Br)cc2)nc1=O | -4.74% | -73.3% | -12.4% | 2.96% | -4.87% | 12.6% | 12.7% | 3.17% | 15% | -18.8%
Cc1ccc2oc(C(=O)N3CCc4nnc(N(C)C)cc4C3)cc2n1 | -3.69% | 10.7% | 5.58% | 3.21% | 0.887% | 12.8% | 4.8% | 4.74% | 5.13% | -10.7%
